Inconclusive results are not listed. Calls of active or inactive are those of the source. Rule for the calls: active = hit-call score of the fitted dose curve at least 0.9, where 1 is the maximum; inconclusive = response in the unintended direction; inactive = score below 0.9.
The compounds below were run against Nuclear receptor subfamily 1 group I member 3 (Homo sapiens) (UniProt Q14994) (assay: ATG_CAR_TRANS: Attagene TRANS-FACTORIAL HepG2 Assay for human Constitutive Androstane Receptor (CAR) (AID 2282969;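 note: activators raise reporter mRNA above DMSO so AC50 marks induction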)). Conditions: HepG2 Attagene TRANS-FACTORIAL CAR reporter.
Sequence of Nuclear receptor subfamily 1 group I member 3 (Homo sapiens) (Q14994 whole entry, looked up, the tested form may be a part): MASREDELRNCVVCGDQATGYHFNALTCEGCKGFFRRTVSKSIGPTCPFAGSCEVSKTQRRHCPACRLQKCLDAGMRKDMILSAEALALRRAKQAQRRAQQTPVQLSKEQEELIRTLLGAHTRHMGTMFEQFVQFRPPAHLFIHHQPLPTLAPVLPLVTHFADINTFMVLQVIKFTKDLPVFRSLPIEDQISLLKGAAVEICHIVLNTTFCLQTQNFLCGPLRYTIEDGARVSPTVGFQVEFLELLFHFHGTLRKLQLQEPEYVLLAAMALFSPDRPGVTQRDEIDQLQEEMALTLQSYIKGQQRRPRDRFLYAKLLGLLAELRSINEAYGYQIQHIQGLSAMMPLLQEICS
Method in brief: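 HepG2 cells transiently transfected with GAL4-UAS reporter units; TRANS format reads activity of exogenous chimeric NR-Gal4 protein. After 24 h dosing, reporter mRNA quantified by RT-PCR, 6-FAM labelling and capillary electrophoresis; gain of signal fitted against DMSO.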

`O=C(O)C(F)(OC(F)(F)C(F)(OC(F)(F)C(F)(OC(F)(F)C(F)(F)C(F)(F)F)C(F)(F)F)C(F)(F)F)C(F)(F)F` (centres undefined) was tested. Which outcome did it give?
The outcome was “inactive”.

Which outcome does the source give for `c1ccc(-c2ccccc2-c2ccccc2)cc1` here?
The outcome was “inactive”.

`CNC(=S)NC` was tested. Which outcome did it give?
Its outcome is “inactive”.

For `CCN(CC)c1ccc2c(C)cc(=O)oc2c1`, which outcome is on record?
The outcome was “inactive”.

Which outcome does the source give for `O=C(O)C(F)(F)C(F)(F)C(F)(F)C(F)(F)C(F)(F)C(F)(F)C(F)(F)C(F)(F)C(F)(F)C(F)(F)C(F)(F)C(F)(F)C(F)(F)F` here?
Its outcome is “inactive”.

`FC(F)(F)C(F)(F)C(F)(F)C(F)(F)CCI` was tested. Which outcome did it give?
The outcome was “inactive”.

`C=CC(=O)OCC(F)(F)C(F)(F)C(F)(F)C(F)(F)C(F)(F)C(F)(F)C(F)(F)F` was tested. Which outcome did it give?
The outcome was “inactive”.

With `C#C[C@]1(O)CC[C@H]2[C@@H]3CCc4cc(OC)ccc4[C@H]3CC[C@@]21C` as the compound, how does the outcome read?
Its outcome is “inactive”.

Which outcome does the source give for `O=C(O)C(F)(F)C(F)(F)OC(F)(F)F` here?
The outcome was “inactive”.

With `CCCCCCCCCCCCCCCC[N+](C)(C)Cc1ccccc1` as the compound, how does the outcome read?
Its outcome is “inactive”.

How did the outcome turn out when `c1ccc(B(c2ccccc2)c2ccccc2)cc1` was run?
The outcome was “inactive”.

With `C=C(C)C(=O)OCCC(F)(F)C(F)(F)C(F)(F)C(F)(F)C(F)(C(F)(F)F)C(F)(F)F` as the compound, how does the outcome read?
The outcome was “inactive”.

`CC(C)OC(=O)c1ccccc1C(=O)OC(C)C` was tested. Which outcome did it give?
Its outcome is “inactive”.

`CCCCCCC(C)OC(=O)CCCCC(=O)OC(C)CCCCCC` (centres undefined) was tested. Which outcome did it give?
Its outcome is “inactive”.

Which outcome does the source give for `C(=C(c1ccccc1)c1ccccc1)c1ccccc1` here?
The outcome was “inactive”.

With `O=C(O)C(F)(F)C(F)(F)C(F)(F)F` as the compound, how does the outcome read?
Its outcome is “inactive”.

`O=C(OCCOCCOCCOC(=O)c1ccccc1)c1ccccc1` was tested. Which outcome did it give?
The outcome was “inactive”.

How did the outcome turn out when `OCC(F)(F)C(F)(F)C(F)(F)F` was run?
The outcome was “inactive”.

Which outcome does the source give for `Oc1ccc(Nc2ccccc2)cc1` here?
The outcome was “inactive”.
